NPR1 antag = human Npr1 receptor antagonism; 1.6% of 76,000 active; P16066; HEK293 hNpr1 GloSensor cGMP, ANP-stimulated luminescence; Potency, µM (series often up to 46.3 µM), most hits filed as inhibitors; AID 1347048; calls by dose curve; note: nearly all actives have a fitted effect of over 60% in size
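HEK293 cells stably expressing human Npr1 and cGMP GloSensor pGS-40F, loaded 2 h with 2% GloSensor reagent, given compound 30 min at room temperature. Luminescence read before and 20 min after 0.1 nM hNppA.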
HEK293 tox = cytotoxic compounds in HEK 293 cells; HEK 293 viability, ATP luminescence (CellTiter-Glo), 48-72 h; Potency, µM (titrated, usually from 115 µM), actives largely listed as inhibitors; 6.6% of 94,000 active; AID 1345083; note: nearly all actives have a fitted effect of over 60% in size
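Read-out: CellTiter-Glo ATP luminescence. Cells: HEK 293, 250 cells/well. Exposure: 48 or 72 hr, 37 degree Celsius.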
3T3 cytotox = cytotoxic compounds in NIH 3T3 cells | NIH 3T3 viability, CellTiter-Glo ATP luminescence, 48-72 h | Potency, µM (doses to about 96.7 µM), actives largely listed as inhibitors | 4.3% of 94,000 active; note: nearly all actives have a fitted effect of over 55% in size
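Viability of NIH 3T3 cells after 48 or 72 hr compound treatment at 37 °C was assessed by CellTiter-Glo, with luminescence imaged following a 10 min room-temperature step.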
FLuc inh = blocks purified firefly luciferase enzyme activity. P08659. purified P. pyralis luciferase, luminescence, biochemical. Potency, µM (titrated, usually from 115 µM), hits mostly inhibitors. 2.5% of 76,000 active. AID 1347043; note: nearly all actives have a fitted effect of over 65% in size
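Purified P. pyralis luciferase (10nM final) in 50mM Tris acetate pH 7.5, 10mM Mg acetate, 0.01% Tween-20, 0.05% BSA with 10uM D-luciferin and 10uM ATP. Compounds titrated qHTS. Luminescence imaged on CCD.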
Each line names hits and unclear results; the compound was inactive in the other large screens. Shown are actives, neighbours in structure and some others; about 11% of the full set was active somewhere. Unless noted, calls come from the whole dose curve; as a rule, active = well fitted curve in the direction sought with a large enough effect; inconclusive = small, poorly fitted or top-dose-only effect, or another doubt; inactive = no such curve, though single readings can be large; an effect the other way counts as inactive or inconclusive.

N#Cc1ccccc1-c1ccc(-c2cn(Cc3nnc4ccccn34)nn2)o1	none
CN1CCC2(C1)CN(CC1CC1)c1ccc(C(=O)NCCOc3ccccc3)cc12 (stereo not drawn)	HEK293 tox 56.2µM, 3T3 cytotox 39.8µM
CC1(COc2ccccc2)COc2ccc(C(=O)NCc3ccccc3)cc2N1 (stereo not drawn)	HEK293 tox 63µM, 3T3 cytotox 50µM
COc1ccc(F)cc1-c1ccc(CN2CCCCC2C(=O)NCc2ccccc2)cc1 (stereo not drawn)	HEK293 tox 31.6µM, 3T3 cytotox inconclusive (no result: NPR1 antag, FLuc inh)
Cc1nn(-c2ccc(C(C)(C)C)cc2)c(C)c1[C@@H]1C=C[C@@H](NC(=O)NCc2ccccc2)C1	NPR1 antag 17.8µM, HEK293 tox 28.2µM, 3T3 cytotox inconclusive, FLuc inh inconclusive
COc1cc(C(=O)NC2CCCN(c3cc(-c4ccccc4)[nH]n3)C2)cc(OC)c1OC (stereo not drawn)	HEK293 tox inconclusive, 3T3 cytotox inconclusive, FLuc inh 35.5µM
C[C@@H](NC(=O)C[C@@H]1c2nc(NC(=O)CC(C)(C)C)sc2C[C@@H]2[C@](C)(CO)[C@H](O)CC[C@]21C)c1ccccc1	HEK293 tox 40µM, 3T3 cytotox inconclusive
O=S(=O)(NCC1CCOCC1)c1ccc(F)c(F)c1	none
COCCCNc1ccnc(-c2nnc(C)n2-c2ccccc2)c1	3T3 cytotox 100µM
c1cc(-c2ccnc3nc(CCC4CCCC4)nn23)ccn1	3T3 cytotox 35µM
CC(C)c1noc(-c2ccn3c(CNC(=O)c4ccc(N(C)C)cc4)nnc3c2)n1	none
CNC(=O)c1ccc2c(c1)C1(CCN(CC3CC3)C1)CN2Cc1ccccc1 (stereo not drawn)	HEK293 tox 100µM, 3T3 cytotox inconclusive
O=C(Nc1ccc(-c2cccc(F)c2)cc1)C1CCCN1Cc1ccc(CO)o1 (stereo not drawn)	HEK293 tox 35µM, 3T3 cytotox inconclusive, FLuc inh inconclusive
Cc1scc(C(=O)N2CCCC3(CCOC3)C2)c1-c1ccccc1 (stereo not drawn)	HEK293 tox inconclusive
O=C(O)CCC(=O)N1CCC2(Cc3ccccc3N(C(=O)c3ccc(Cl)cc3)C2)C1 (stereo not drawn)	none (no result: NPR1 antag, FLuc inh)
Cc1noc(C)c1-c1cc(-c2ccc(CO)cc2)cn2cncc12	HEK293 tox inconclusive, 3T3 cytotox inconclusive
O=C(NCC1CNCCOC1)c1ccc2nc(-c3ccc(F)cc3)cn2c1 (stereo not drawn)	HEK293 tox inconclusive, 3T3 cytotox inconclusive, FLuc inh inconclusive
CC(=O)c1cccc(NC(=O)CN2C(=O)NC3(CCC(C(C)(C)C)CC3)C2=O)c1 (stereo not drawn)	HEK293 tox inconclusive, 3T3 cytotox 40µM
CCNC(=O)N[C@H]1[C@H](O)[C@H](O)C[C@@H]1c1cncnc1	none
COc1cc(=O)n2c(c1C(=O)N1CCN(c3cccc(C)c3)CC1)CCCC2	none
COc1ccc(NC(=O)N2CCCCCC2c2nc(C3CC3)no2)cc1 (stereo not drawn)	none (no result: NPR1 antag, FLuc inh)
COc1ccc(Cn2c(=O)c(C(=O)N3CCN(C(=O)NC4CCCC4)CC3)nc3cccnc32)cc1	none (no result: NPR1 antag, FLuc inh)
O=C(c1nc2c(o1)CCN(Cc1ccc3c(c1)CCO3)CC2)N1CCOCC1	HEK293 tox inconclusive
c1cnn(-c2ccc(-c3nc(C4CCOC4)no3)cc2)c1 (stereo not drawn)	NPR1 antag inconclusive, HEK293 tox inconclusive, FLuc inh 15.8µM
Fc1ccccc1CN1CCC[C@H]1c1nc(-c2ccnc(N3CCOCC3)c2)no1	HEK293 tox 89µM, 3T3 cytotox inconclusive
O=C(NCc1ccccc1)N1CCCC(c2noc(COc3ccccc3F)n2)C1 (stereo not drawn)	HEK293 tox inconclusive, 3T3 cytotox inconclusive
Cc1csc(NC(=O)c2nc3c(o2)CCN(Cc2cc(F)ccc2F)CC3)n1	HEK293 tox inconclusive, 3T3 cytotox inconclusive, FLuc inh 28µM
CCN1c2cc(C(=O)Nc3cccc(Cl)c3)ccc2C(=O)N2CCCCCC21 (stereo not drawn)	HEK293 tox inconclusive, 3T3 cytotox 40µM
CCOCCOC1CCN(C(=O)c2cccc(F)c2)CC1	none
Cc1c(CN2CCCC(C(=O)Nc3cccc(-c4cc5ccccc5[nH]4)c3)C2)cnn1C (stereo not drawn)	HEK293 tox 20µM, 3T3 cytotox 8.91µM
COCC(=O)N1CCN(Cc2ccccc2-c2ccccc2F)CC1	HEK293 tox inconclusive (no result: NPR1 antag, FLuc inh)
COc1ccccc1Nc1ncc2c(n1)CN(C(=O)c1cc3ccccc3n1C)CCN2	HEK293 tox 71µM, 3T3 cytotox inconclusive
Cc1nn(-c2ccc(C(C)C)cc2)c(C)c1[C@@H]1C=C[C@@H](NCc2ccc(F)cc2)C1	NPR1 antag inconclusive, HEK293 tox 8.9µM, 3T3 cytotox 7.1µM, FLuc inh 22µM
COc1ccc(NC(=O)N2Cc3[nH]cnc3C[C@H]2c2nc(-c3ccccc3)no2)cc1	HEK293 tox inconclusive, 3T3 cytotox 31.6µM, FLuc inh 39.8µM
Oc1ccc(-c2nc(C3CC3)nc3c2CCN(Cc2ccccc2C(F)(F)F)CC3)cc1	HEK293 tox 32µM, 3T3 cytotox 32µM
O=C(NC1CCN(Cc2ccc(-c3ccsc3)cc2)C1)c1ccccc1Cl (stereo not drawn)	HEK293 tox 45µM, 3T3 cytotox inconclusive (no result: NPR1 antag, FLuc inh)
COC(=O)c1c(S(=O)(=O)N2CCCCCCC2)sc2c1CCN(C(=O)C1CC=CCC1)C2 (stereo not drawn)	HEK293 tox 45µM, 3T3 cytotox inconclusive
COc1ccc(-c2onc(C)c2C(=O)N[C@H](C)c2cccc(OC)c2)cc1	HEK293 tox inconclusive
CSc1ncc(CN2CCOC(Cc3cccc(C(F)(F)F)c3)C2)cn1 (stereo not drawn)	HEK293 tox 22.4µM, 3T3 cytotox 28.2µM
CCc1cc(=O)n(CC(=O)Nc2ccccc2)c(-c2ccccc2)n1	HEK293 tox inconclusive
COc1ccc(-c2cc(-c3ccc(CO)cc3)cn3cncc23)cc1	HEK293 tox 79µM, 3T3 cytotox inconclusive
CC(=O)N1CCC2(CC1)OC(=O)N(Cc1ccccc1F)C2(C)c1ccccc1 (stereo not drawn)	3T3 cytotox 35µM
Cc1ccc(CNC(=O)c2ccc3c(c2)CN(Cc2ccc(O)c(F)c2)CCO3)cc1	HEK293 tox inconclusive, 3T3 cytotox inconclusive
CC1CCC2(CC1)NC(=O)N(CC(=O)Nc1cccc(F)c1)C2=O (stereo not drawn)	none
O=C1NCCCN1C1CCN(Cc2ccncc2)CC1	none
N#Cc1cccc(C(=O)N[C@H]2[C@H](O)[C@H](O)C[C@@H]2c2ccc(N3CCOCC3)nc2)c1	none
COc1ccccc1Cn1ccn2nc3c(c2c1=O)CCCC3	HEK293 tox 45µM, 3T3 cytotox inconclusive
Cc1nn(-c2ccc(C(F)(F)F)cc2)c(C)c1[C@@H]1C=C[C@@H](NC(=O)CC(C)(C)CC(=O)O)C1	3T3 cytotox inconclusive
CC1(c2ccccc2)N(Cc2ccccc2F)C(=O)OC12CCN(C(=O)c1cccc(C#N)c1)CC2 (stereo not drawn)	3T3 cytotox 7.1µM
Cn1cccc1C(=O)NC1CCCN(c2cc(-c3ccc(Cl)cc3)[nH]n2)C1 (stereo not drawn)	HEK293 tox 40µM, 3T3 cytotox 40µM, FLuc inh inconclusive

High-throughput results (PubChem BioAssay)
